Inconclusive results are not listed. Active and inactive are the calls of the source. Calls come from the whole dose curve; as a rule, active = well fitted curve in the direction sought with a large enough effect; inconclusive = small, poorly fitted or top-dose-only effect, or another doubt; inactive = no such curve, though single readings can be large; an effect the other way counts as inactive or inconclusive.
Legend:
[1] = Quantitative High-Throughput drug screen in 47 multiple myeloma cell lines against the NCATS MIPE library collection: Karpas25_ECACC cell viability assay (AID 1918968; note: nearly all actives have a fitted effect of over 35% in size)
How it was run: (§1)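 We plated 500 myeloma cells per well, pinned in MIPE 4.0 compounds, and incubated for 48 hours at 37C. ATP was then quantified with CellTiter-Glo, with DMSO and media-only wells defining 100% and 0%.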

[2] = Quantitative High-Throughput drug screen in 47 multiple myeloma cell lines against the NCATS MIPE library collection: KMS27_JCRB cell viability assay (AID 1918970); note: nearly all actives have a fitted effect of over 30% in size
How it was run: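 KMS27_JCRB myeloma cells, 500 per well, exposed 48 h at 37 C, 5% CO2 to MIPE 4.0 compounds. Viability from ATP by CellTiter-Glo luminescence, normalized to DMSO (100%) and medium-only (0%) wells.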

[3] = Quantitative High-Throughput drug screen in 47 multiple myeloma cell lines against the NCATS MIPE library collection: KMS12PE_JCRB cell viability assay (AID 1918972); note: nearly all actives have a fitted effect of over 30% in size
How it was run: as §1

[4] = Quantitative High-Throughput drug screen in 47 multiple myeloma cell lines against the NCATS MIPE library collection: NCIH929_DSMZ cell viability assay (AID 1918978); note: nearly all actives have a fitted effect of over 35% in size
How it was run: (§2)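 Plated at 500 cells per well, myeloma lines received MIPE 4.0 compounds by pin tool. Following 48 h culture at 37 °C, CellTiter-Glo luminescence gave viability relative to DMSO and media-only controls.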

[5] = Quantitative High-Throughput drug screen in 47 multiple myeloma cell lines against the NCATS MIPE library collection: MM1S_ATCC cell viability assay (AID 1918980); note: nearly all actives have a fitted effect of over 45% in size
How it was run: as §2

[6] = Quantitative High-Throughput drug screen in 47 multiple myeloma cell lines against the NCATS MIPE library collection: L363_DSMZ cell viability assay (AID 1918984); note: nearly all actives have a fitted effect of over 40% in size
How it was run: as §2

[7] = Quantitative High-Throughput drug screen in 47 multiple myeloma cell lines against the NCATS MIPE library collection: KMS34_JCRB cell viability assay (AID 1918985); note: nearly all actives have a fitted effect of over 40% in size
How it was run: as §2

[8] = Quantitative High-Throughput drug screen in 47 multiple myeloma cell lines against the NCATS MIPE library collection: OCIMY5_PLB cell viability assay (AID 1918988); note: nearly all actives have a fitted effect of over 65% in size
How it was run: as §2

[9] = Quantitative High-Throughput drug screen in 47 multiple myeloma cell lines against the NCATS MIPE library collection: KMS12BM_JCRB cell viability assay (AID 1918971); note: nearly all actives have a fitted effect of over 35% in size
How it was run: (§3)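 Myeloma cell lines, 500 cells per well, exposed to MIPE 4.0 library compounds for 48 h at 37C, 5% CO2. Viability from ATP by CellTiter-Glo luminescence; normalised to DMSO (100%) and media-only (0%) wells.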

[10] = Quantitative High-Throughput drug screen in 47 multiple myeloma cell lines against the NCATS MIPE library collection: KMS20_JCRB cell viability assay (AID 1918973); note: nearly all actives have a fitted effect of over 45% in size
How it was run: as §1

[11] = Quantitative High-Throughput drug screen in 47 multiple myeloma cell lines against the NCATS MIPE library collection: KMS21BM_JCRB cell viability assay (AID 1918974); conditions: ATP luminescence, 48 h; viability: at 45.8 µM (top of the series)
How it was run: as §1

[12] = Quantitative High-Throughput drug screen in 47 multiple myeloma cell lines against the NCATS MIPE library collection: KMS26_JCRB cell viability assay (AID 1918975); note: nearly all actives have a fitted effect of over 45% in size
How it was run: as §3

[13] = Quantitative High-Throughput drug screen in 47 multiple myeloma cell lines against the NCATS MIPE library collection: MMM1_PLB cell viability assay (AID 1918976); note: nearly all actives have a fitted effect of over 35% in size
How it was run: as §2

[14] = Quantitative High-Throughput drug screen in 47 multiple myeloma cell lines against the NCATS MIPE library collection: MOLP8_DSMZ cell viability assay (AID 1918977); note: nearly all actives have a fitted effect of over 45% in size
How it was run: as §2

[15] = Quantitative High-Throughput drug screen in 47 multiple myeloma cell lines against the NCATS MIPE library collection: OCIMY1_PLB cell viability assay (AID 1918979); note: nearly all actives have a fitted effect of over 35% in size
How it was run: as §2

[16] = Quantitative High-Throughput drug screen in 47 multiple myeloma cell lines against the NCATS MIPE library collection: MM1R_ATCC cell viability assay (AID 1918981); note: nearly all actives have a fitted effect of over 35% in size
How it was run: as §2

[17] = Quantitative High-Throughput drug screen in 47 multiple myeloma cell lines against the NCATS MIPE library collection: LP1_DSMZ cell viability assay (AID 1918982); note: nearly all actives have a fitted effect of over 35% in size
How it was run: as §2

[18] = Quantitative High-Throughput drug screen in 47 multiple myeloma cell lines against the NCATS MIPE library collection: KMS28PE_JCRB cell viability assay (AID 1918983); note: nearly all actives have a fitted effect of over 35% in size
How it was run: as §2

[19] = Quantitative High-Throughput drug screen in 47 multiple myeloma cell lines against the NCATS MIPE library collection: H1112_PLB cell viability assay (AID 1918967; note: nearly all actives have a fitted effect of over 30% in size)
How it was run: as §1

[20] = Quantitative High-Throughput drug screen in 47 multiple myeloma cell lines against the NCATS MIPE library collection: OCIMY7_PLB cell viability assay (AID 1918987); note: nearly all actives have a fitted effect of over 65% in size
How it was run: as §2

Measured: Potency
Potency is the fitted concentration of half-maximal effect.

C[C@@H](CN1CC(=O)NC(=O)C1)N1CC(=O)NC(=O)C1
inactive: [7] | [8]
active: [1] 9.35 µM | [2] 3720 nM | [3] 1.66 µM | [4] 16.6 µM | [5] 3320 nM | [6] 2.96 µM

Nc1nc(F)nc2c1ncn2[C@@H]1O[C@H](CO)[C@@H](O)[C@@H]1O
active: [1] 0.296 µM | [2] 662 nM | [9] 0.209 µM | [3] 0.235 µM | [10] 264 nM | [11] 59 nM | [12] 235 nM | [13] 0.469 µM | [14] 0.166 µM | [4] 0.209 µM | [15] 469 nM | [5] 209 nM | [16] 0.166 µM | [17] 590 nM | [18] 0.372 µM | [7] 0.296 µM | [8] 0.0743 µM

CCOC(=O)[C@H](CCc1ccccc1)N[C@H]1CS[C@H](c2cccs2)CN(CC(=O)O)C1=O
inactive: [15]
active: [1] 5.9 µM | [2] 296 nM | [9] 23.5 µM | [3] 1.66 µM | [11] 132 nM | [13] 16.6 µM | [14] 20.9 µM | [4] 5.9 µM | [5] 418 nM | [16] 18.7 µM | [18] 18.7 µM | [7] 10.5 µM | [8] 16.6 µM

COc1cc(NS(=O)(=O)c2ccc(N)cc2)nc(OC)n1
not listed: [5] | [6] | [7] | [8] | [10] | [13] | [19] | [20]
inactive: all other assays above

CO[C@@]12[C@H](COC(N)=O)C3=C(C(=O)C(C)=C(N)C3=O)N1C[C@@H]1N[C@@H]12
active: [19] 23.5 µM | [9] 23.5 µM | [12] 23500 nM | [13] 23.5 µM | [14] 23.5 µM | [4] 26.4 µM | [5] 264 nM | [16] 11.8 µM | [18] 23.5 µM | [7] 26.4 µM | [20] 18.7 µM | [8] 26.4 µM

O=S(=O)(c1cccc2cnccc12)N1CCCNCC1
active: [19] 16.6 µM | [18] 18.7 µM
inactive: [3] | [10] | [15] | [16]

COC(c1ccccc1)(c1ccccc1)[C@H](Oc1nc(C)cc(C)n1)C(=O)O
inactive: [1] | [2] | [3] | [12] | [4] | [15] | [16] | [18] | [7]

CCCc1nc(C)c2c(=O)[nH]c(-c3cc(S(=O)(=O)N4CCN(CC)CC4)ccc3OCC)nn12
active: [1] 5.26 µM | [2] 4690 nM | [3] 2.96 µM | [11] 3720 nM | [12] 4690 nM | [13] 6.62 µM | [14] 5.26 µM | [4] 3.72 µM | [15] 4690 nM | [5] 4690 nM | [16] 4.18 µM | [17] 4690 nM | [18] 8.33 µM | [7] 3.72 µM | [8] 5.9 µM

OCc1ccc(-c2nn(Cc3ccccc3)c3ccccc23)o1
active: [1] 9.35 µM | [9] 10.5 µM | [10] 1870 nM | [13] 1.05 µM | [4] 14.8 µM | [5] 4180 nM | [16] 8.33 µM | [8] 16.6 µM
inactive: [2] | [15] | [18] | [7]

CC(C)C[C@H](NC(=O)[C@H](CCc1ccccc1)NC(=O)CN1CCOCC1)C(=O)N[C@@H](Cc1ccccc1)C(=O)N[C@@H](CC(C)C)C(=O)[C@@]1(C)CO1
active: [1] 0.001 µM | [2] 1 nM | [3] 0.001 µM | [12] 13.2 nM | [13] 0.0833 µM | [14] 0.0019 µM | [4] 0.001 µM | [15] 9.3 nM | [5] 2.3 nM | [16] 0.0037 µM | [18] 0.003 µM | [7] 0.0059 µM | [20] 0.0118 µM | [8] 0.0033 µM

Cc1cccc(Nc2ccncc2S(=O)(=O)NC(=O)NC(C)C)c1
inactive: [1] | [2] | [3] | [4] | [15] | [5] | [18] | [7]
active: [9] 16.6 µM | [13] 20.9 µM | [8] 0.0013 µM
